This is a sample that favours compounds with a hit; in the whole collection about 6.3% have one here.
NADH coupling: blocks coupling enzymes of NAD/NADH assays; coupled PK/LDH NADH assays, four targets; IC50, µM (doses to about 10 µM), for inactives: at the top dose inhibition; hit rate 0.02% among 65,000; AID 774;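 active = single-dose screening hits from any of four coupled enzyme assays that gave an IC50 when retested across doses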;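 note: the DPM-DC format reads NADH fluorescence rather than 340 nm absorbance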
Spn PMK inh: S. pneumoniae PMK inhibition; purified PMK, PK/LDH-coupled NADH absorbance 340 nm; hit rate 0.49% among 65,000; inhibition, % at 10 µM;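 active = top-ranked compounds by inhibition in the single 10 µM screen, taking a fixed number of the strongest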;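 note: 0% = full reaction with DMSO carrier and 100% = background rate without enzyme reaction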
Spn DPM-DC inh: S. pneumoniae DPM-DC inhibition. purified DPM-DC, PK/LDH coupled NADH fluorescence. calls only at 10 µM. hit rate 0.49% among 65,000. AID 556;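 active = the 320 compounds with the highest percent inhibition in the single-dose primary screen, excluding strongly autofluorescent ones, cut at about 32% in these data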;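 note: kinetic rate of NADH fluorescence loss reporting ADP formed by the decarboxylase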
MK inhibit: S. pneumoniae mevalonate kinase inhibition | inhibition, % at 10 µM | AID 555 | purified MK, PK/LDH-coupled NADH absorbance 340 nm | hit rate 0.48% among 65,000;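 active = ranked among the strongest by inhibition in the single 10 µM screen, a fixed top-ranked set picked for dose follow-up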
Fluor 339 460: intrinsic fluorescence of library compounds, ex339/em460 – biochemical, MLSMR library, data from DPM-DC assay, artefact control, profiling panel | compound autofluorescence, ex339/em460 nm, NADH buffer; stronger effect = higher value; 1 = no-compound wells, NADH background | fluorescence fold increase at 10 µM | hit rate 5.5% among 65,000 | AID 709;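 active = at 10 µM, mean starting fluorescence two-fold or more over control wells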;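 note: signal is the first read of a kinetic run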
Abs 340nm: absorbance at 340 nm; compound absorbance at 340 nm, fold over control; AID 708; fold change at 10 µM; 65,000 tested, under 10 active;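 active = at 10 µM dose, initial 340 nm absorbance at least 2 fold that of control wells; inactive = change under 2 fold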;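 note: initial absorbance extrapolated from kinetic A340 decline of NADH oxidation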
Active calls of the source: *; i = inactive; . = not tested or not shown; + = active, no number.

SMILES	NADH coupling	Spn PMK inh	Spn DPM-DC inh	MK inhibit	Fluor 339 460	Abs 340nm
CCOC(=O)c1sc2nc(CC(=O)OC)nc(NCc3ccco3)c2c1C	10%	16	i	0	1.5	1.1
CCN(CC)S(=O)(=O)c1ccc(NC2c3ccccc3C(=O)N2Cc2ccc3c(c2)OCO3)cc1 (stereo not drawn)	2%	0	i	6	1.1	1
CCN(C(=O)c1coc(=O)c(Br)c1)c1ccc2c(c1)OCO2	7%	13	.	0	3.4*	1.1
CCN(CC)c1cc(C)c2cc(NC(=O)CNC(C)=O)ccc2n1	7%	0	.	13	2.2*	1.1
O=C(CN(C(=O)CNS(=O)(=O)c1ccccc1)C1CCCC1)NCc1ccco1	8%	25*	i	0	1	0.99
Cc1nnc(NC(=O)c2ccco2)s1	2%	4	i	7	1	1
Cc1cccc(NC(=O)C2c3ccccc3C(=O)N3CCc4ccccc4C23)n1 (stereo not drawn)	9%	17	i	11	1.1	0.99
CN(C)CCSc1nnc(-c2ccccc2)o1	18%	5	+	5	1.2	1
Cc1ccc(CCNC(=O)C2CCCN(c3nc4ccccc4o3)C2)cc1 (stereo not drawn)	7%	15	i	5	1.1	0.96
Cn1cc(C(=O)N2CCN(C(=O)c3ccco3)CC2)c2c3ccccc3n(C)c2c1=O	12%	16	i	0	3.5*	1.1
COc1ccc(C(C)=O)cc1COC(=O)c1cccc(N(C)C)c1	7%	11	i	2	2.1*	0.98
CCOc1ccc(NC(=O)C2CSC(c3ccncc3)=N2)cc1 (stereo not drawn)	2%	0	i	3	1.1	1
COc1ccc2c3c(c(=O)oc2c1OCC(N)=O)CCCC3	2%	0	.	10	2.5*	1
COCCOC(=O)C1=C(C)N=C2SCCC(=O)N2C1c1cccc(Br)c1 (stereo not drawn)	8%	17	i	0	0.99	1.1
COc1ccc(Cl)cc1S(=O)(=O)N1CCN(C(=O)c2ccco2)CC1	10%	0	i	10	1.2	0.98
COc1ccc(C2c3c(-c4cc(Cl)c(C)cc4O)n[nH]c3C(=O)N2Cc2cccnc2)cc1OC (stereo not drawn)	7%	13	i	9	1.1	0.97
CCOC(=O)CNC(=O)Nc1nnc(-c2ccc(OCC)cc2)o1	7%	28*	i	4	1.5	1
CCc1cc2c(=O)c(-c3cnn(-c4ccccc4)c3)coc2c(CN2CCOCC2)c1O	9%	14	i	2	2.9*	0.97
CCOc1cc(-c2c(C#N)c(=O)[nH]c3c2c(C)nn3-c2ccc(F)cc2)ccc1O	9%	11	i	5	2	1.1
COc1ccccc1N(C)S(=O)(=O)c1ccc(C(=O)OCC(=O)NCc2ccco2)cc1	5%	15	i	0	1.1	1
COc1ccc2c(c1OC)C(=O)NC(C)=C(C(=O)OC(C)(C)C)C2O (stereo not drawn)	1%	1	i	1	1.1	1.1
CCCC1=C(C(=O)OCC)C(c2ccc(O)cc2)n2ncnc2N1 (stereo not drawn)	4%	0	i	8	1	1
COc1ccc2nc(NC(=O)c3ccc(-n4nc(C)cc4C)cc3)sc2c1	11%	18	.	4	5.1*	1
O=C(O)c1cc2c([nH]c1=O)CCCC2	4%	11	.	6	2.3*	1
C[C@]12CC[C@@H]3c4ccc(OS(=O)(=O)O)cc4CC[C@H]3[C@@H]1CCC2=O	8%	+	i	6	1.1	1
SMILES	NADH coupling	Spn PMK inh	Spn DPM-DC inh	MK inhibit	Fluor 339 460	Abs 340nm
CCOC(=O)C1CCN(S(=O)(=O)c2c(C)n[nH]c2C)CC1	7%	10	i	11	1	0.99
COc1ccc(OC)c(-c2nnc(-c3ccc(C)o3)o2)c1	11%	10	.	12	3.9*	1.1
CCNC(=O)c1cc2c(=O)n3cccc(C)c3nc2n(CCc2ccccc2)c1=N	5%	0	.	9	2.3*	1.1
CC(=O)NCCc1cc2ccc(C)c(C)c2[nH]c1=O	2%	4	i	0	1.3	1.1
COC(=O)CSc1nc(-c2cccs2)ccc1C#N	6%	3	.	9	2.3*	1.1
CSc1ncccc1C(=O)OCC(=O)Nc1cc(C(F)(F)F)ccc1N1CCOCC1	4%	12	i	0	1	1
CCNc1ccc(C(=O)OCC)cc1NC(=O)c1cccc(S(=O)(=O)N2CCOCC2)c1	4%	8	i	3	1	1.1
CC1Oc2ccccc2N(CC(=O)N(Cc2ccccc2)Cc2ccccn2)C1=O (stereo not drawn)	3%	11	i	0	1	0.99
Cc1ccccc1C(=O)NCc1ccncc1	8%	8	i	11	1.1	1
Cc1ccc2cc3c(NC(=O)c4ccco4)nn(CC(C)C)c3nc2c1	3%	3	.	2	3.9*	1
CCN(CC)c1nc2ccccc2n2cnnc12	18%	18	+	3	1.1	1.1
O=c1cc(C(F)(F)F)c2sc(N3CCCCC3)nc2[nH]1	9%	17	.	0	2.1*	1.1
c1ccc(-n2c(-c3ccncc3)nnc2-c2cccs2)cc1	10%	11	i	10	1.3	1
O=C(NC1CCCCC1)c1cc(-c2ccco2)on1	6%	17	i	0	1.1	0.98
Cc1ccc(S(=O)(=O)N2CCOCC(=O)NCCOCCNC(=O)COCC2)cc1	11%	0	+	4	1	0.99
COc1ccc(-c2cc(C(=O)Nc3cc(C)n(Cc4ccc(Cl)cc4)n3)no2)cc1OC	11%	16	i	0	2.2*	1.1
CCOc1ccc(S(=O)(=O)Nc2ccccc2C(=O)NCC2CCCO2)cc1 (stereo not drawn)	7%	8	.	5	2.1*	1
COc1ccc2nc(/N=C(\N)NC(=O)C(C)(C)C)nc(C)c2c1	7%	6	i	2	2	1
N#Cc1nc(-c2cccs2)oc1NCc1ccc2c(c1)OCO2	4%	0	.	7	2.4*	1.1
CSc1cccc(NS(=O)(=O)c2cccc3nsnc23)c1	7%	6	i	9	1.1	0.96
CCCCN1CC(C(=O)NC2CCCCC2)CC1=O (stereo not drawn)	7%	19	i	2	1.1	0.99
COCCCNC(=O)CCCn1c(=O)[nH]c2ccccc2c1=O	5%	13	i	2	1.1	0.99

Bioassay records (PubChem BioAssay)
